From PubChem BioAssay (Tox21)
Results filed as inconclusive are left out. A call without a number means that no potency is given here. Values without a mark were called inactive. Active and inactive are the calls of the source. Calls follow the shape of the dose curve; as a rule, active = well fitted cell-killing curve with a large enough effect in the repeat runs; inconclusive = weak or mixed curves, or effect the other way; inactive = flat fitted curve, though single readings scatter.

What was measured:
[1] = cAMP Responsive Elements (CRE) small molecule antagonists, cell-based qHTS assay: qHTS cell viability counter screen (AID 2060913); details: CRE-bla HEK293T viability, CellTiter-Glo luminescence, 5 h; series mostly up to 92.4 µM; also: nearly all actives have a fitted effect of over 40% in size
How it was run: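 Steps: cells plated and held 18 hrs at 37 C/5% CO2; compounds and NKH477 (0.25 uM final) added; 3 hrs incubation; reporter substrate read; CellTiter-Glo added to measure cytotoxicity by luminescence.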

[2] = cAMP Responsive Elements (CRE) small molecule agonists, cell-based qHTS assay: qHTS cell viability counter screen (AID 2060914); details: CRE-bla HEK293T viability, CellTiter-Glo luminescence, 5 h; series mostly up to 92.4 µM;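 also: viability read after 3 h of compound exposure; nearly all actives have a fitted effect of over 50% in size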
How it was run: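 Cytotoxicity counter screen multiplexed with the CRE-bla reporter assay in HEK 293T cells: 3 h compound exposure at 37 °C, followed by CellTiter-Glo luminescence measured in the same wells.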
Potency is read from the fitted curve at half-maximal effect.

SMILES | Potency [1] | Potency [2] | viability change, negative = cytotoxic [1] | activity change, negative = cytotoxicity [2]
CC(Br)C(=O)O (centres undefined) | inactive | inactive |  | 
CN(C)C1CCCCC1 | inactive | inactive |  | 
CC(C(=O)c1ccccc1)N(C)C (centres undefined) | inactive | inactive |  | 
CS(=O)(=O)c1cc(C(F)(F)F)ccc1C(=O)c1cnoc1C1CC1 | inactive | inactive |  | 
Clc1ccc(C(Cl)(Cl)Cl)cc1Cl | inactive | inactive |  | 
CCC(C)C(C)(COC(N)=O)COC(N)=O (centres undefined) | inactive | inactive |  | 
NC(=O)CI | inactive | inactive |  | 
CC(C)(OOC(C)(C)c1ccccc1)c1ccccc1 | inactive | inactive |  | 
CCCCCCCCCCCCCCCl | inactive | inactive |  | 
COc1cccc([C@@]2(O)CCCC[C@@H]2CN(C)C)c1 | inactive | inactive |  | 
OC(c1ccc(Cl)cc1)(c1cncnc1)c1ccccc1Cl (centres undefined) | inactive | inactive |  | 
CCNc1nc(Cl)nc(NC(C)C)n1 | inactive | inactive |  | 
COCC(=O)N(c1c(C)cccc1C)N1CCOC1=O | inactive | inactive |  | 
Oc1cccc(Cl)c1 | inactive | inactive |  | 
CC1=C2[C@H]3OC(=O)[C@@H](C)[C@@H]3CC[C@@]2(C)C=CC1=O | inactive | inactive |  | 
Clc1ccc(C(c2ccc(Cl)cc2)C(Cl)Cl)cc1 | inactive | 62.1 µM (active) |  | 
NCCCNCCCN | inactive | inactive |  | 
ClCc1ccccn1 | inactive | inactive |  | 
Cc1cccc(N)c1N | inactive | inactive |  | 
C/C=C/C=O | inactive | inactive |  | 
S=C=Nc1ccccc1 | inactive | inactive |  | 
C=C(C)C(=O)[O][Sn]([CH2]CCC)([CH2]CCC)[CH2]CCC | 7.7 µM (active) | 4.86 µM (active) |  | 
COP(=S)(OC)SCN1C(=O)c2ccccc2C1=O | inactive | inactive |  | 
CNC(=O)Oc1cccc(N=CN(C)C)c1 | inactive | inactive |  | 
COP(=O)(CCC(=O)NCO)OC | inactive | inactive |  | 

SMILES | Potency [1] | Potency [2] | viability change, negative = cytotoxic [1] | activity change, negative = cytotoxicity [2]
BrCC1CO1 (centres undefined) | inactive | inactive |  | 
CCCOc1nn(C(=O)NS(=O)(=O)c2ccccc2C(=O)OC)c(=O)n1C | inactive | inactive |  | 
CCCCCBr | inactive | inactive |  | 
Cc1nn(-c2cc(NS(C)(=O)=O)c(Cl)cc2Cl)c(=O)n1C(F)F | inactive | inactive |  | 
O=C(CCl)c1ccccc1 | inactive | inactive |  | 
CCOP(=S)(OCC)SCSC(C)(C)C | inactive | inactive |  | 
NNC(=S)NN | inactive | inactive |  | 
Cc1ccc(Cl)c(O)c1 | inactive | inactive |  | 
O=C(O)c1ccc(=O)[nH]c1 | inactive | inactive |  | 
c1cncc([C@@H]2CCCCN2)c1 | inactive | inactive |  | 
C=CC[C@]1(O)CC[C@H]2[C@@H]3CCC4=CC(=O)CCC4=C3C=C[C@@]21C | inactive | inactive |  | 
CNC(=O)Oc1ccccc1C(C)C | inactive | inactive |  | 
N#Cc1ccncc1 | inactive | inactive |  | 
COCCOCCO | inactive | inactive |  | 
C[C@]12CC[C@H]3[C@@H](CC[C@@]45O[C@@H]4C(O)=C(C#N)C[C@]35C)[C@@H]1CC[C@@H]2O | inactive | inactive |  | 
CC(CC(C#N)(c1ccccc1)c1ccccc1)N(C)C (centres undefined) | inactive | inactive |  | 
O=CC=O | inactive | inactive |  | 
Nc1ncn[nH]1 | inactive | inactive |  | 
CC1=C2C[C@H]3[C@@H](CC=C4C[C@@H](O)CC[C@@]43C)[C@@H]2CC[C@]12O[C@@H]1C[C@H](C)CN[C@H]1[C@H]2C | inactive | inactive |  | 
OCC(Cl)CCl (centres undefined) | inactive | inactive |  | 
c1cc2c3c(cccc3c1)CC2 | inactive | inactive |  | 
CC(C)CCON=O | inactive | inactive |  | 
C[C@H](CN1CCOCC1)C(C(=O)N1CCCC1)(c1ccccc1)c1ccccc1 | inactive | inactive |  | 
COC(=O)Nc1cccc(OC(=O)Nc2cccc(C)c2)c1 | inactive | inactive |  | 
N#CC1(N=NC2(C#N)CCCCC2)CCCCC1 | inactive | inactive |  | 

SMILES | Potency [1] | Potency [2] | viability change, negative = cytotoxic [1] | activity change, negative = cytotoxicity [2]
O=NN(c1ccccc1)c1ccccc1 | inactive | inactive |  | 
CC(C)=CCOc1c2occc2cc2ccc(=O)oc12 | inactive | inactive |  | 
OC(Cc1ccccc1Cl)(Cn1[nH]cnc1=S)C1(Cl)CC1 (centres undefined) | inactive | inactive |  | 
CC(C)NCC(O)c1ccc([N+](=O)[O-])cc1 (centres undefined) | inactive | inactive |  | 
CCCCCCC[CH2][Sn]([Cl])([Cl])[CH2]CCCCCCC | inactive | inactive |  | 
O=P(Cl)(Cl)Cl | inactive | inactive |  | 
CCCCOP(=O)(O)OCCCC | inactive | inactive |  | 
Oc1ccc(Cl)cc1 | inactive | inactive |  | 
O=C(O)c1cc(Oc2ccc(C(F)(F)F)cc2Cl)ccc1[N+](=O)[O-] | inactive | inactive |  | 
CN(C)C(=O)Oc1cc(OC(=O)N(C)C)cc(C(O)CNC(C)(C)C)c1 (centres undefined) | inactive | inactive |  | 
c1cc[n+]2c(c1)-c1cccc[n+]1CC2 | inactive | inactive |  | 
Nc1ccccc1C(=O)Oc1ccc2ccccc2c1 | inactive | inactive |  | 
FC(Cl)(Cl)Cl | inactive | inactive |  | 
CC(=O)/C=C/c1ccccc1 | inactive | inactive |  | 
CC(=O)/C=C/c1ccc2c(c1)OCO2 | inactive | inactive |  | 
COP(=S)(OC)SCn1nnc2ccccc2c1=O | inactive | inactive |  | 
Cc1cc(Cl)ccc1OCCCC(=O)O | inactive | inactive |  | 
CN1C(=S)CN=C(c2ccccc2)c2cc(Cl)ccc21 | inactive | inactive |  | 
BrCCc1ccccc1 | inactive | inactive |  | 
N#CCBr | inactive | inactive |  | 
N#CCc1ccccc1 | inactive | inactive |  | 
O=[N+]([O-])O | inactive | inactive |  | 
CCCCN(CCCC)C(=S)S | inactive | inactive |  | 
CCC[N+](=O)[O-] | inactive | inactive |  | 
Nc1c(Br)cc([N+](=O)[O-])cc1[N+](=O)[O-] | inactive | inactive |  | 

SMILES | Potency [1] | Potency [2] | viability change, negative = cytotoxic [1] | activity change, negative = cytotoxicity [2]
CC(C)(c1ccccc1)c1cc(-n2nc3ccccc3n2)c(O)c(C(C)(C)c2ccccc2)c1 | inactive | inactive |  | 
FC(Cl)(Cl)C(F)(Cl)Cl | inactive | inactive |  | 
CCc1cccc(C)c1N(C(=O)CCl)C(C)COC (centres undefined) | inactive | inactive |  | 
CCCCC(C#N)(Cn1cncn1)c1ccc(Cl)cc1 (centres undefined) | inactive | inactive |  | 
CCC(CC)Nc1c([N+](=O)[O-])cc(C)c(C)c1[N+](=O)[O-] | inactive | inactive |  | 
O=C(CBr)OCc1ccccc1 | inactive | inactive |  | 
OCc1ccco1 | inactive | inactive |  | 
CCc1cccc(CC)c1N(COC)C(=O)CCl | inactive | inactive |  | 
C=Cc1cccc(CCl)c1 | inactive | inactive |  | 
CCC(C)c1cc(C(C)(C)C)cc(-n2nc3ccccc3n2)c1O (centres undefined) | inactive | inactive |  | 
CN/C(=N\[N+](=O)[O-])NCC1CCOC1 (centres undefined) | inactive | inactive |  | 
CCOC(=O)CCN(SN(C)C(=O)Oc1cccc2c1OC(C)(C)C2)C(C)C | inactive | inactive |  | 
CCCCCCC(=O)CCCCCC/C=C/C[C@@H](O)[C@H](O)[C@@](N)(CO)C(=O)O |  |  | 2.93% [at 18.9 µM] | -1.02% [at 18.9 µM]
Nc1ccc(Cl)cc1 | inactive | inactive |  | 
O=[N+]([O-])c1ccc(Cl)cc1 | inactive | inactive |  | 
Cc1ccc(OP(=O)(Oc2ccc(C)cc2)Oc2ccc(C)cc2)cc1 | inactive | inactive |  | 
C[C@]12CC[C@H]3[C@@H](CC=C4C[C@@H](O)CC[C@@]43C)[C@@H]1CC[C@@H]2O | inactive | inactive |  | 
CC(C)(COCC1CO1)COCC1CO1 (centres undefined) | inactive | inactive |  | 
O=C(O)CBr | inactive | inactive |  | 
CC(C)(C)c1ccccc1O | inactive | inactive |  | 
Cc1ccc(C)c2ccccc12 | inactive | inactive |  | 
CN1[C@@H]2CC[C@H]1CC(O)C2 (some centres undefined) | inactive | inactive |  | 
